Assay outcomes: PubChem, University of Kansas High Throughput Screening Laboratory
mHTT-CaM PPI inh: mutant huntingtin-calmodulin interaction inhibitors – biochemical, AlphaScreen, primary screen | P42858 | AlphaScreen His-mHTT/GST-CaM binding, luminescence | inhibition, % at 15 µM | 190,000 tested, 3.6% active;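 also: 0% = both proteins with DMSO and 100% = one protein alone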
Pf apPOL block: Pf-apPOL inhibitors, biochemical, fluorescence | Plasmodium falciparum apicoplast DNA polymerase (apPOL) | Recombinant Pf-apPOL, molecular beacon fluorescence, 1.5 h | inhibition, % at 10 µM | 210,000 tested, 0.25% active | AID 1794808, 2022
* hit, by the source's call; · = no result shown; ! = a repeat was not active. Only some compounds are listed: those with a hit (about 3.5% of all), similar ones and a draw of the others. Rule as the data show it: active = inhibition above about 50%; inactive = the rest.

SMILES	mHTT-CaM PPI inh	Pf apPOL block
CCOc1ccccc1NC(=O)N1CC(CC)Oc2ccccc21 (stereo unspecified)	-49	-4
Oc1ccc(/C=C/c2ccc3cccc(O)c3n2)cc1Br	62*	4
O=C1N=c2ccccc2=C1c1sc(Nc2ccc(Br)cc2)nc1O	28	6
O=C1CN(C(=O)C2CCCC2)C(c2ccc(F)cc2)c2cc(Br)ccc2N1 (stereo unspecified)	31	-1
COc1cc(/C=C2/SC(=N)NC2=O)cc(Br)c1OCc1ccccc1	68*	-5
COc1cccc2c1OC(c1ccc(F)c(F)c1)N1N=C(c3ccco3)CC21 (stereo unspecified)	14	-18
COc1ccc2c(c1)C(C)=CC(C)(C)N2C(=O)C(C)N1C(=O)c2ccccc2C1=O (stereo unspecified)	10	-4
Cc1cc(C)cc(N2CCC(NC(=O)Cc3ccsc3)C2=O)c1 (stereo unspecified)	4	5
CCCOc1nccnc1N1CCC(NC)C1 (stereo unspecified)	14	-1
CS(=O)(=O)N(Cc1ccc(C(=O)Nc2ccc(F)cc2)cc1)c1ccccc1	-5	50*
O=C(Nc1ccc(C(F)(F)F)cc1)O[C@@H]1C[C@H]2C[C@@H]1[C@H]1CCCCN1C2	73*	-9
CC(CN1CCOCC1)C(=O)NN (stereo unspecified)	-3	·
CCOC(=O)Cc1csc(NC(=O)CN2CC(c3nc(C4CC4)no3)C2)n1	-8	-2
CCC(=O)Nc1ccc(O)c(-c2nc3cc(C)ccc3o2)c1	6	54*
COc1ccc(/C=C2\C(=O)Nc3ccc(Br)cc32)c(OC)c1OC	100*	4
O=C(Nc1ccc(F)cc1)c1ccc(C(=O)Nc2ccc(F)cc2)cc1	-1	-3
COCCNC(=O)c1cnn2c(C)c(Cc3ccc(F)cc3)c(C)nc12	19	-9
COc1ccc(-c2csc(NC(=O)C3CCCCC3)n2)c(OC)c1	9	-3
Cc1ccc(C2NC(C(=O)O)CS2)cc1[N+](=O)[O-] (stereo unspecified)	-3	-5
O=C(COc1ccc(Cl)cc1)Nc1cccc(-c2nc3ncccc3o2)c1	50*!	-7
O=C(NCc1ccccc1Cl)C(=O)NCC1(CO)CC1	-12	-12
CN1CCN(c2ncncc2N2CCC(C(=O)NCc3ccc(Cl)cc3)CC2)CC1	98*	-3
O=C(NCCCN1CCCCC1)C1CCCN(c2cn[nH]c(=O)c2)C1 (stereo unspecified)	1	-4
COCCN1CCN(C(=O)C2CCN(c3ccc(Cl)c(C)c3)C2=O)CC1 (stereo unspecified)	17	0
CSCCC(C)(O)CNC(=O)C1c2ccccc2Oc2ccccc21 (stereo unspecified)	-3	-7
SMILES	mHTT-CaM PPI inh	Pf apPOL block
O=C(Nc1cc(Cl)c(Cl)cc1Cl)c1ccc(Cl)cc1	-9	4
CSC1=NSC2=NC(=O)/C(=C\c3ccc([N+](=O)[O-])o3)C(=N)N12	100*	0
O=C(Nc1ccc(Cl)cc1)C1C2C3CCC(C3)C12 (stereo unspecified)	-9	-5
CN(C)c1cccc(C(=O)N2CCC(n3cnc4ccc(F)cc43)CC2)c1	51*	-3
O=C1OCCN1C(=O)[C@H]1[C@H](c2ccc([N+](=O)[O-])cc2)C(c2ccc(F)cc2)=NN1c1ccc(Br)cc1	65*	-6
CC(C)c1ccc(N2CC(C(=O)NCc3ccccn3)CC2=O)cc1 (stereo unspecified)	9	-4
CSc1ccc(/C=c2\sc3nc(-c4cccnc4)nn3c2=O)cc1	12	1
COc1ccc(-c2csnn2)cc1S(=O)(=O)n1nc(C)cc1C	·	1
OCc1nc2ccccc2n1CC(O)COc1ccc(Br)cc1 (stereo unspecified)	73*	2
N=c1c(C(=O)NCc2ccco2)cc2c(=O)n3ccccc3nc2n1Cc1ccco1	34	-2
Cc1ccc(C)c(C(=O)Nc2cc(-c3cccnc3)no2)c1	7	-7
COc1ccc(C(=O)Nc2c3c(nn2-c2cccc(C)c2C)CS(=O)C3)cc1OC (stereo unspecified)	10	-21
COC(C)(C)CNS(=O)(=O)c1ccccc1	-3	-3
COc1ccccc1NC1=CC(=NS(=O)(=O)c2ccc(C)cc2C)c2ccccc2C1=O	92*	-6
COC(=O)c1ccc2c(=O)n(-c3cccc(F)c3)c(N3CCSC3)nc2c1	-4	-5
COc1ccc(-n2nc3c(c2NC(=O)C(C)(C)C)CS(=O)C3)cc1 (stereo unspecified)	-1	-2
C(=Nc1cccnc1)c1c[nH]c2ccccc12	16	·
COc1cc(NC(=O)C2CCN(c3nccc4sc(C)cc34)CC2)cc(OC)c1OC	52*	-4
Cc1ccc2c(Nc3ccc(C)c(F)c3)c(-c3nc(C)no3)cnc2n1	11	-2
Cc1nc2c(C(=O)NC3CC3)cnn2c(C)c1Cc1ccc(F)cc1	64*	-5
O=C(c1ccccc1)N1N=C(C(F)(F)F)CC1(O)c1cccc([N+](=O)[O-])c1 (stereo unspecified)	53*	-5
CC(=O)N1CCN(c2nc3c(s2)CC(C(=O)NC2CCN(C)CC2)CC3)CC1 (stereo unspecified)	-2	4
Cc1ccc(N2C(=O)c3ccc(S(=O)(=O)c4cccc(C(=O)O)c4)cc3C2=O)c(C)c1	5	-1
O=C(CSc1cn(CCNC(=O)c2ccccc2F)c2ccccc12)NCc1ccco1	13	0
CNC(=O)C(=O)NCCN1CCN(S(=O)(=O)c2ccc([N+](=O)[O-])cc2)CC1	0	-4
SMILES	mHTT-CaM PPI inh	Pf apPOL block
CCc1cc2c(N3CCCCCC3)ncnc2s1	-14	1
NC(=O)c1ccsc1NC(=O)COc1ccc(Cl)cc1	4	-2
CSc1ccc(Cl)c(C(=O)Nc2c(C)n(C)n(-c3ccccc3)c2=O)c1	-2	63*
COc1ccccc1C1C2=C(CC(C)(C)CC2=O)Nc2nc(-c3cccc(Cl)c3)nn21 (stereo unspecified)	70*	-3
CCCOc1ccc(C(=O)Nc2ccc(N3CCCC3)cc2)cc1	3	-6
Cc1ccc(-c2nc(C(=O)N3CCN(C4CCCCC4)CC3)cs2)n1C	70*	-3
CC1CCN(c2nccc(C(=O)N3CCN(c4cccc(Cl)c4)CC3)n2)CC1	11	-2
COc1ccc(-c2cc3nc4c(c(=O)n3[nH]2)CN(C(=O)NCc2ccc(F)cc2)CC4)cc1	58*	10
O=C1CC(N2CCN(c3ccccn3)CC2)C(=O)N1c1ccc(Br)cc1 (stereo unspecified)	12	-5
CCCN1C(=O)C(=O)c2cc(Br)ccc21	25	-68
Cn1cc(C(c2ccc([N+](=O)[O-])o2)c2cn(C)c3ccccc23)c2ccccc21	65*	0
O=C(CSc1cn(Cc2ccc(Cl)cc2)c2ccccc12)N1CCOCC1	72*	-3
O=C(NC1CC1)C1CC(c2ccccc2)CN(C(=O)c2ccc(F)cc2)C1 (stereo unspecified)	20	0
CC(C)CC(=O)NC(c1cccs1)c1ccc2cccnc2c1O (stereo unspecified)	100*	-1
Cn1nc(COc2ccc(F)cc2)c2c1CCN(C(=O)Nc1cccc(C(F)(F)F)c1)C2	59*	-3
O=S(=O)(c1ccc2nncn2c1)N(Cc1ccccc1Cl)c1ccccc1	21	-5
